Source: PubChem
The list is not random: actives were taken first. Their share in the collection is about 4.5%.
ZTA DNA inh: counter-screen for EBNA-1 inhibitors: inhibitors of Epstein-Barr virus ZTA; P03206; ZTA-DNA binding, fluorescence polarization; inhibition, % at 11 µM; actives 0.15% (n = 320,000); AID 2234; in the data active = inhibition above about 33%
Rpn11 inh: Rpn11 (human) deubiquitinase inhibition | human 26S proteasome, Ub4-pepOG fluorescence polarization; 20S core pre-blocked with epoxomicin | O00487 | inhibition, % at 20 µM | actives 0.59% (n = 360,000);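 active = inhibition at 20 µM, scaled to each plate's controls, above about 33%, limit read from the data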
Target sequence (O00487 whole entry, looked up): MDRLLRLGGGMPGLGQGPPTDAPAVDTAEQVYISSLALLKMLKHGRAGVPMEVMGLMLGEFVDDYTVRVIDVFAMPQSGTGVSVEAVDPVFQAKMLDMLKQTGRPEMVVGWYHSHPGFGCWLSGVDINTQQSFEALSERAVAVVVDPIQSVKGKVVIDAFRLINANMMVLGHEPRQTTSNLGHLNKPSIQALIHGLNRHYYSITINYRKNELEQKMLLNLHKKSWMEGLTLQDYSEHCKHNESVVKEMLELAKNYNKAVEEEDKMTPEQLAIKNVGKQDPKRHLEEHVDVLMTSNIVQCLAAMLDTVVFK
dFosB act: activators of mouse delta FosB homodimer. P13346. purified delta FosB, TAMRA-CDK5 oligo fluorescence polarization; percent of positive-control signal above neutral wells. activation, % at 25 µM. actives 0.99% (n = 340,000);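 active = mean activation above about 17%, with every replicate also reaching it, limit read from the data, passing the limit was not always enough; inconclusive = only one of the two conditions met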
TPT1 inhibitor: inhibitors of Candida albicans tRNA 2'-phosphotransferase TPT1; AID 1962; actives 0.81% (n = 300,000); recombinant caTPT1, FP RNA substrate dephosphorylation; inhibition, % at 5 µM;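 active = inhibition above the mean of all tested compounds plus 3 SD, set per screening campaign, cut at about 24% in these data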
EBNA-1 inh: blocks EBNA-1 binding to DNA; EBNA-1 DNA binding, fluorescence polarization; AID 1950; actives 0.34% (n = 300,000); inhibition, % at 14.8 µM; in the data active = inhibition above about 28%
NR3A LBD binder: NR3A (human) ligand-binding domain modulation; actives 2.5% (n = 340,000); Tm shift relative to glycine control, % at 25 µM; NR3A LBD differential scanning fluorimetry, Tm shift; 0% = protein alone, 100% = glycine-bound protein;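 active = melting temperature shift of at least 10% of the positive control shift, at one fixed dose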
Large screens that a line does not name were inactive.

CCC(=O)Nc1ccc(NC(=O)c2oc3ccccc3c2C)cc1	NR3A LBD binder 29
CCc1ccc(NC(=O)[C@H](C)NC(=O)C2CCN(C(=O)[C@@H](N)C(C)C)CC2)cc1	none
CCOC(=O)c1c(N)sc(C(=O)Nc2ccc3c(c2)OCO3)c1C	NR3A LBD binder 28
CS(=O)(=O)c1ccc(NC(=O)c2cccc(-n3cnnn3)c2)cc1	none (no result: TPT1 inhibitor, EBNA-1 inh)
CSCCC(=O)N1CCC(CCC(=O)NC2CC2)CC1	none
NC(=O)NC(=O)COC(=O)c1cccc(NS(=O)(=O)/C=C/c2ccccc2)c1	none
CC(C)c1nc2sc3c(=S)nc[nH]c3c2c2c1CCC2	NR3A LBD binder 38.2
COc1ccc(S(=O)(=O)N2CCC(C(=O)N3CCc4ccccc4C3)CC2)cc1	none
CCOc1ccc(CCNC(=O)c2nnn(CC(=O)Nc3ccccc3C)c2N)cc1OCC	NR3A LBD binder 12
Cc1ccc(-c2cc(C(=O)Nc3ccc(S(=O)(=O)Nc4ncccn4)cc3)c3ccccc3n2)cc1	none
COc1ccc(NC(=O)Nc2cccc(C(F)(F)F)c2)cn1	NR3A LBD binder 26
CN1C=C/C(=C\c2cc[n+](C)c3ccccc23)c2ccccc21	dFosB act 37.9 (no result: ZTA DNA inh, TPT1 inhibitor, EBNA-1 inh)
O=C(COC(=O)/C=C/c1ccc(F)cc1)Nc1ccc2[nH]c(=O)[nH]c2c1	none
O=C(/C=C/c1ccccc1)Nc1cccnc1	NR3A LBD binder 30
COc1ccc(CCNC(=O)Nc2ccc3c(c2)OCO3)cc1OC	none
Cc1nonc1NC(=O)CSc1nnc(-c2ccoc2C)n1C	NR3A LBD binder 20
CC(=O)c1cccc(NC(=S)NC(=O)c2ccc(Cl)cc2)c1	none
Cc1ccc(Nc2nc(N)nc(CSc3ncccn3)n2)cc1	none
CC(=O)c1ccc(NC(=O)Nc2ccccc2)cc1	NR3A LBD binder 27.3
O=C1ON=C(c2ccccc2)/C1=C/c1ccc(O)c(O)c1	NR3A LBD binder 16
O=S(=O)(N/N=C\c1cn(-c2ccccc2)nc1-c1ccccc1)c1ccccc1	NR3A LBD binder 20
CN(C)CCN(C(=O)c1ccc(S(=O)(=O)N(C)c2ccccc2)cc1)c1nc2cc3c(cc2s1)OCCO3	dFosB act 47
O=C(CSCc1c(Cl)cccc1Cl)NCc1cccnc1	none (no result: NR3A LBD binder)
COC(=O)CN(c1cc(OC)ccc1OC)S(=O)(=O)c1ccc(OC)c(OC)c1	NR3A LBD binder 10.2
CC1CCc2c(sc(/N=C/c3cccnc3)c2C(N)=O)C1 (stereo not given)	NR3A LBD binder 11 (no result: dFosB act)
CC(=O)c1ccc(NC(=O)CCn2c(=S)oc3ccccc32)cc1	none
O=C(/C=C/c1ccccc1)Nc1cccc(C(=O)NCCCc2ccccc2)c1	NR3A LBD binder 27 (no result: ZTA DNA inh, TPT1 inhibitor, EBNA-1 inh)
O=C(NCCc1ccccc1)Nc1cccc(Cl)c1	NR3A LBD binder 20
Cc1ccc(-c2sc(-c3ccccc3)nc2CC(=O)Nc2ccccc2F)cc1	none
Cc1ccc(OCC(=O)N/N=C2/SCC(=O)N2Cc2ccco2)cc1	none
CCCCC(=O)NC1(C(F)(F)F)NC(=O)N(C)C1=O (stereo not given)	none
COc1cc2c(cc1NC(=O)c1ccc3c(c1)OCO3)oc1ccccc12	NR3A LBD binder 26.2
O=C(COC(=O)c1ccc(CO)cc1)Nc1ccc(OC(F)F)cc1	NR3A LBD binder 16.2
COc1cc(/C=C2\SC(c3ccccc3)=NC2=O)cc(Cl)c1O	none (no result: ZTA DNA inh, TPT1 inhibitor, EBNA-1 inh)
CCOc1ccc(NC(=S)NNC(=S)Nc2cccc(C(F)(F)F)c2)cc1	NR3A LBD binder 20
Cc1[nH]c2ccccc2c1/C=N/NC(N)=S	none
O=C(NC1CCCCNC1=O)c1ccccc1 (stereo not given)	none
O=C(CSc1nc(-c2ccccc2Cl)ns1)Nc1ccc2c(c1)OCO2	none
Cc1ccn2c(Nc3ccc4c(c3)OCO4)c(-c3ccccn3)nc2c1	dFosB act 20.6
CCOc1ccc(Br)cc1S(=O)(=O)Nc1ccc(Cl)c(S(=O)(=O)N(CC)c2ccccc2)c1	NR3A LBD binder 13
CCCn1c(CN(C)Cc2ccccc2)nc2c1c(=O)n(C)c(=O)n2C	none
